A short description of assay [1]: qHTS to identify inhibitors of the type 1 interferon - major histocompatibility complex class I in skeletal muscle: primary screen against the NCATS Mechanism Interrogation Plate v5.0 (MIPE) Libary (AID 1347411). Further: nearly all actives have a fitted effect of over 65% in size. Further: potency means the concentration at half of the fitted maximal effect. A digest of the protocol: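 Immortalized human C25cl48 myoblasts with HiBit knocked into endogenous HLA-B*08:01 were stimulated with 4.0 ng/ml IFN-beta and exposed to compounds (11-point 1:3 titration, top 46 uM final) for 24 hrs at 37 C; HiBiT lytic luminescence measured.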

Assay [2] is described as follows: Primary qHTS for inhibitors of nuclear receptor binding SET domain protein 2 (NSD2) in an RCH-ACV wild type WT cells (2C) (AID 1645877). Further: nearly all actives have a fitted effect of over 70% in size. Further: potency means the concentration at half of the fitted maximal effect.
Assay [3] concerns the target Glutathione peroxidase 1 (Homo sapiens) (UniProt P07203). Put plainly: Primary qHTS Assay for Inhibitors of Recombinant Selenoprotein Glutathione Peroxidase 1 (GPX1) (AID 1845191). Further: nearly all actives have a fitted effect of over 65% in size. A digest of the protocol: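 GR-coupled assay: compounds preincubated 30 min at room temperature with GPX1, then reaction started with CHP; final 10 nM GPX1, 1 mM GSH, 0.5 mM CHP, 0.5 mM NADPH, 100 nM GR, 0.01% BSA, pH 7.5 Tris buffer. NADPH fluorescence (340/450 nm) read at 0 and 15 min.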

In assay [4] the target is Phospholipid hydroperoxide glutathione peroxidase GPX4 (Homo sapiens) (UniProt P36969). Nature of the assay: Primary qHTS Assay for Inhibitors of Recombinant Selenoprotein Glutathione Peroxidase 4 (GPX4) (AID 1845192). Further: nearly all actives have a fitted effect of over 65% in size. Further: potency means the concentration at half of the fitted maximal effect. Conditions: outcome: dose series up to 50 µM unless noted. A digest of the protocol: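 GR-coupled assay: recombinant GPX4 preincubated 30 min with compound at room temperature; final 200 nM GPX4, 1 mM GSH, 0.5 mM cumene hydroperoxide, 0.5 mM NADPH, 100 nM GR, 0.01% BSA, pH 7.5 Tris. NADPH fluorescence (340/450 nm) read at 0 and 15 min.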

A short description of assay [5]: qHTS drug screen for cell cycle checkpoint inhibitors in PARPi-resistant BRCA-mutant ovarian cancer cell lines. (AID 1963452; calls by dose curve). The note with it: PEO1/OlaR viability, CellTiter-Glo luminescence, 96 h, stronger effect = lower value. The method, boiled down: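 PEO1, PEO4 and PEO1/OlaR ovarian cancer cells, 600 per well, exposed 96 h at 37C to a dilution series. Viability read by CellTiter-Glo luminescence, normalized to DMSO and empty wells; activity summarized as Z-AUC.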

Assay [6] is described as follows: Primary qHTS for inhibitors of nuclear receptor binding SET domain protein 2 (NSD2) in an isogenic RCH-ACV NSD2 p.E1099K mutant (9B) (AID 1645876). Further: nearly all actives have a fitted effect of over 70% in size. Further: potency means the concentration at half of the fitted maximal effect.
Where [7] appears, read: measured here: PEO1 parental Z-AUC.

7 molecules from PubChem BioAssay (NCATS) can be followed below.

“And” between values parts separate entries of the source, which are not always exact repeats. Equal entries are not always repeated. Results filed as inconclusive are left out. Some structures have more than one record in an assay (separate samples or runs), and their calls can disagree. The source made the active and inactive calls. Unless noted, the call rests on the fitted dose curve; in most records, active means well fitted curve in the direction sought with a large enough effect; inconclusive means small, poorly fitted or top-dose-only effect, or another doubt; inactive means no such curve, though single readings can be large; an effect the other way counts as inactive or inconclusive.

Glutathione peroxidase 1 (Homo sapiens), sequence (P07203 whole entry, looked up): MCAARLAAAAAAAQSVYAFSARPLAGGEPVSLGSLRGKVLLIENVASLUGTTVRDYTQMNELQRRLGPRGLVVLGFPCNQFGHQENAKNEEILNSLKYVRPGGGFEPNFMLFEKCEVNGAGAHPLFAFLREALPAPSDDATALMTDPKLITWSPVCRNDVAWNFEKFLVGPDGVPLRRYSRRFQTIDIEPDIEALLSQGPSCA
Phospholipid hydroperoxide glutathione peroxidase GPX4 (Homo sapiens), sequence (P36969 whole entry, looked up): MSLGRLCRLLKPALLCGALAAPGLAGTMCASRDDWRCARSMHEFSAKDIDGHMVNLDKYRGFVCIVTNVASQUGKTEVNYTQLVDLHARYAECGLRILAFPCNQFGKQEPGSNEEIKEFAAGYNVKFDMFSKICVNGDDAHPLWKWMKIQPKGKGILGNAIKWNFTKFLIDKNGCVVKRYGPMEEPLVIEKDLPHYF

Consider `Cc1[nH]nc2ncc(C(=O)N3CCC[C@H]3c3ccc(Cl)cc3)cc12`, for which the Potency result in assay [1], in assay [3] and in assay [4] was “inactive” each time. Besides, the Potency in assay [2] is 0.296 µM (active). Moreover, the Z-AUC in assay [5] is -0.0587 (inactive); in assay [5] (setting [7]) it was 0.0336; in assay [5] (measured here: PEO4 Z-AUC), -0.0502.

On to `C=C1/C(=C/C=C2\CCCC3(C)[C@@H]([C@H](C)/C=C/C=C/C(O)(CC)CC)CC[C@@H]23)C[C@@H](O)C[C@@H]1O` (stereo partly specified), for which the Potency result in assay [1] and in assay [3] was “inactive” throughout. Besides, the Potency entry in assay [4] was “inactive and 15.8 µM (active)”. The Z-AUC in assay [5] is -0.128 (inactive); in assay [5] (setting [7]) it was -0.195; in assay [5] (measured here: PEO4 Z-AUC), -0.444.

`Cc1[nH]cnc1CN1CCN(C(=O)N[C@@H](CC(C)C)C(=O)O)[C@@H](Cc2ccccc2)C1=O`: the Potency entry in assay [1], in assay [6] and in assay [4] was “inactive” in each case. For the same molecule, the values for the Z-AUC in assay [5], in assay [5] (setting [7]) and in assay [5] (measured here: PEO4 Z-AUC) were -0.059 (inactive), 0.199 and 0.0254, respectively.

Regarding `CC(=O)N[C@H]1CSSC[C@@H](C(N)=O)NC(=O)[C@H](C(C)C)NC(=O)[C@H](C)NC(=O)[C@H](Cc2cnc[nH]2)NC1=O`, the Potency result in assay [1], in assay [2], in assay [3] and in assay [4] was “inactive” each time. Further, the results for the Z-AUC in assay [5], in assay [5] (setting [7]) and in assay [5] (measured here: PEO4 Z-AUC) were -0.0315 (inactive), -0.625 and -0.422, respectively.

For the molecule `CC(=O)[C@]1(N)Cc2c(O)c3c(c(O)c2[C@@H](O[C@H]2C[C@H](O)[C@H](O)CO2)C1)C(=O)c1ccccc1C3=O`, the Potency entry in assay [1], in assay [3] and in assay [4] was “inactive” throughout. Moreover, the Potency in assay [2] was 23.5 µM (active). Moreover, the Z-AUC in assay [5] was -0.249 (inactive); in assay [5] (setting [7]) it was -0.44; in assay [5] (measured here: PEO4 Z-AUC) it was -0.284.

As for `C[C@H](NC(=O)/C(C#N)=C/c1cccc(Br)n1)c1ccccc1`, the Potency in assay [1] is 10.4 µM (active); in assay [6] it was 14.8 µM (active). Also, the Potency entry in assay [4] is “inactive”. Also, the Z-AUC is 0.178 (inactive) in assay [5], -0.139 in assay [5] (setting [7]) and -0.487 in assay [5] (measured here: PEO4 Z-AUC).

On to `C[C@@H](O)[C@@H]1NC(=O)[C@H](CCCCN)NC(=O)[C@@H](Cc2c[nH]c3ccccc23)NC(=O)[C@H](Cc2ccccc2)NC(=O)[C@@H](NC(=O)[C@H](N)Cc2ccccc2)CSSC[C@@H](C(=O)N[C@H](CO)[C@@H](C)O)NC1=O`, for which the Potency entry in assay [1] and in assay [3] was “inactive” throughout.
